In PubChem BioAssay (NCATS):
“And” between values parts separate entries of the source, which are not always exact repeats. Identical values can stand only once. Results filed as inconclusive are left out. The source made the active and inactive calls. Unless noted, calls follow the shape of the dose curve; as a rule, active = well fitted curve in the direction sought with a large enough effect; inconclusive = small, poorly fitted or top-dose-only effect, or another doubt; inactive = no such curve, though single readings can be large; an effect the other way counts as inactive or inconclusive.

Tests used:
[1] = Cell Viability - H-4-II-E (AID 543);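 also: cells exposed to compound for 40 hours; nearly all actives have a fitted effect of over 35% in size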; also: potency is read from the fitted curve at half-maximal effect
Method in brief: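 Here, cytotoxicity is measured in the rat hepatoma line H-4-II-E as loss of intracellular ATP after 40 hr compound treatment, detected by luciferase luminescence.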

[2] = Cell Viability - LYMP2-004 (AID 966);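 also: plate controls were DMSO only for no effect and tetraoctylammonium bromide control for full effect; nearly all actives have a fitted effect of over 65% in size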
Method in brief: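 Acute toxicity is scored as a concentration-dependent drop in intracellular ATP, quantified by luciferase luminescence, in human lymphoblastoid cells exposed to compound for 24 hr. AC50 derives from Hill-equation modelling.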

[3] = target: Vitamin D3 receptor (Homo sapiens) (UniProt P11473); assay: qHTS assay for small molecule antagonists of vitamin D receptor signaling (AID 588541; calls by dose curve;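 also: receptor activated by calcitriol during compound treatment; % is scaled to controls: 0 for no effect and ±100 for the full control effect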)
Method in brief: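 VDR-UAS-bla HEK293T cells (2000/well, 2% charcoal-stripped FBS) were treated with titrated compounds plus 1-alpha,25-dihydroxyvitamin D3 (50 nM or 3 nM final) for 16 h at 37 C. CCF4 beta-lactamase fluorescence was read; Hill fits gave IC50.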

[4] = target: Retinoic acid receptor RXR-alpha (Homo sapiens) (UniProt P19793); assay: qHTS assay for small molecule antagonists of retinoid X receptor alpha signaling (AID 588546; active = well fitted inhibition curve with a large enough effect in the signal ratio, with a control signal flat, not every such curve was filed as active; the % refers to the signal ratio; also: potency is read from the fitted curve at half-maximal effect); conditions: HEK293T RXRa-UAS-bla, beta-lactamase ratio, antagonist mode
Method in brief: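 Beta-lactamase reporter inhibition, read as CCF4 fluorescence ratio (ex 405, em 460/530 nm) after 2 h at RT. HEK293T UAS-bla cells, 2500/well, were stimulated with 9-cis-RA at 500 or 100 nM final alongside test compound for 18 h at 37 C.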

[5] = target: Mitogen-activated protein kinase 10 (Mus musculus) (UniProt Q61831); assay: JNK3 AlphaScreen Assay (AID 530; active = well fitted curve in either direction with a large enough effect, not every such curve was filed as active;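 also: kinase came from lysate of stimulated human HepG2 cells; signal reports phosphorylation of biotinylated GST-cJun 1-79 at Ser73 with 10 µM ATP; % is scaled to controls: 0 for no effect and ±100 for the full control effect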)
Method in brief: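 JNK3 came from HepG2 lysates pre-activated with IL-1beta and TNF-alpha and phosphorylated biotinylated GST-cJun (1-79) at 10 uM ATP, pH 7.6, room temperature. Compounds were titrated. AlphaScreen signal used anti-phospho-cJun (Ser73) antibody.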

[6] = Cell Viability - NIH 3T3 (AID 541); conditions: NIH 3T3 cell viability, qHTS; activity change, negative = cytotoxicity: at 92.2 µM (top of the series);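 also: cells exposed to compound for 40 hours; nearly all actives have a fitted effect of over 25% in size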; also: potency is read from the fitted curve at half-maximal effect;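 as to activity change, negative = cytotoxicity: plate controls were DMSO alone for no effect and tamoxifen positive control for full effect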
Method in brief: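 AC50 values reflect concentration-dependent loss of intracellular ATP in NIH 3T3 cells after 40 hr treatment in complete culture medium, quantified by luciferase-based luminescence.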

[7] = MultiTox-Fluor Cytotoxicity Assay - LYMP1-001 - Live Cells (AID 947);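 also: 0% = DMSO only and full inhibition = tetraoctylammonium bromide control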
[8] = Cell Viability - LYMP1-003 - Assay at 40 hr (AID 964); also: % is scaled to controls: 0 for no effect and ±100 for the full control effect; nearly all actives have a fitted effect of over 60% in size
Method in brief: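 This qHTS cytotoxicity screen treats human lymphoblastoid cells (LYMP1-003) with compounds for 40 hr and quantifies cellular ATP via luciferase luminescence.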

[9] = Cell Viability - LYMP2-007 (AID 979);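 also: cells exposed to compound for 24 h before reading; 0% = DMSO only and the negative end = 92 µM tetraoctylammonium bromide; nearly all actives have a fitted effect of over 60% in size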
Method in brief: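 Acute toxicity is scored as a concentration-dependent fall in intracellular ATP in human lymphoblastoid cells treated 24 hr at 37 C, measured by luciferase luminescence; Hill-equation modelling yields AC50.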

[10] = Cell Viability - LYMP2-016 (AID 984);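 also: cells exposed to compound for 24 hours at 37 °C; % is scaled to controls: 0 for no effect and ±100 for the full control effect; nearly all actives have a fitted effect of over 55% in size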
Method in brief: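 Cytotoxicity was scored by luminescent ATP content (CellTiter-Glo) after 24 h compound exposure at 37 C of a human lymphoblastoid line at 2500 cells/well. Concentration-response data were fitted to the Hill equation for AC50.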

[11] = Cell Viability - LYMP2-018 (AID 985);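 also: compound exposure lasted 24 hr at 37 °C; plate controls were DMSO only for no effect and tetraoctylammonium bromide at 92 µM for full effect; nearly all actives have a fitted effect of over 50% in size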
Method in brief: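 Acute cytotoxicity is scored as a concentration-dependent drop in intracellular ATP after 24 hr exposure of the lymphoblastoid line in complete culture medium, measured by luciferase luminescence. Potency is expressed as AC50 from Hill modelling.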

[12] = qHTS assay for small molecule antagonists of peroxisome proliferator-activated receptor delta signaling (AID 588535); conditions: HEK293T PPARd-UAS-bla, beta-lactamase FRET ratio, 18 h; 460 nm channel;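 also: cells co-treated with a PPAR-delta agonist as stimulator during compound exposure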
Method in brief: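 GeneBLAzer PPAR-delta-UAS-bla HEK293T cells in medium with 2% charcoal/dextran FBS were preincubated 5 hrs at 37 C, then given compounds, incubated 18 hrs at 37 C, and read by CCF4 beta-lactamase fluorescence; IC50 from Hill fits.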

[13] = target: Peroxisome proliferator-activated receptor gamma (Homo sapiens) (UniProt P37231); assay: qHTS assay for small molecule antagonists of peroxisome proliferator-activated receptor gamma signaling (AID 588537; active = well fitted inhibition curve with a large enough effect in the signal ratio, with a control signal flat, not every such curve was filed as active; the % refers to the signal ratio;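 also: reporter cells co-stimulated with 50 nM rosiglitazone agonist during compound treatment; % of control where 0% means no effect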)
Method in brief: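 PPAR-gamma-UAS-bla HEK293 cells (3000/well, 1% charcoal/dextran-stripped FBS) were preincubated 6-6.5 h at 37 C, given titrated compounds, then stimulated with 50 nM rosiglitazone for 16 h. Beta-lactamase activity was read with CCF4 dye; IC50 came from Hill fits.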

[14] = Cell Viability - LYMP2-025 (AID 976);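 also: plate controls were DMSO only for no effect and tetraoctylammonium bromide control for full effect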
Method in brief: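 In qHTS format, LYMP2-025 lymphoblastoid cells in complete culture medium received compound for 24 hr; ATP-based CellTiter-Glo signal gave viability, with AC50 derived by Hill equation.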

[15] = Cell Viability - LYMP2-014 (AID 983);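 also: plate controls were DMSO only for no effect and 92 µM tetraoctylammonium bromide for full effect; nearly all actives have a fitted effect of over 50% in size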
Method in brief: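 Decrease in intracellular ATP after 24 hr treatment at 37 C, measured by luciferase luminescence, indicated cytotoxicity. Concentration-response data were fitted with the standard Hill equation to give AC50.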

[16] = target: Bile acid receptor (Homo sapiens) (UniProt Q96RI1); assay: qHTS assay for small molecule antagonists of farnesoid X receptor signaling (AID 588526; calls by dose curve; also: % is scaled to controls: 0 for no effect and ±100 for the full control effect)
Method in brief: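 Concentration-response titrations were fitted to the Hill equation for half-maximal inhibition and maximal response, with data normalised to 50 uM chenodeoxycholic acid and DMSO control wells. Cells: FXR-UAS-bla HEK293T, dialyzed FBS.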

[17] = qHTS assay for small molecule activators of the p53 signaling pathway (AID 651743; active = well fitted activation curve with a large enough effect in the signal ratio, not every such curve was filed as active; the % refers to the signal ratio; also: % of control where 0% means no effect); conditions: HCT-116 p53RE-bla, beta-lactamase FRET ratio, 16 h; activation: stronger effect = higher value
Method in brief: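 p53RE-bla HCT-116 cells with a stably integrated beta-lactamase reporter under p53 response elements were plated, rested 5 hours at 37 C/5% CO2, then exposed to compounds in DMSO for 16 hours at 37 C. LiveBLAzer B/G FRET substrate was read after 2 hours at room temperature.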

[18] = Cell Viability - Jurkat (AID 426;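 active = dose-dependent loss of cell ATP signal giving a full or clear fitted curve, ranked by lower potency value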;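 also: potency is read from the fitted curve at half-maximal effect; cells exposed to compound for 40 hours at 37 °C before ATP read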); conditions: qHTS
Method in brief: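 Seed 5000 Jurkat E6-1 cells/well; add compound; incubate 40 hr at 37 °C; add CellTiter-Glo; wait 20 min at room temperature; read luminescence. Fit concentration-response with Hill equation for AC50.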

[19] = target: Thyroid hormone receptor beta (Homo sapiens) (UniProt P10828); assay: qHTS assay for small molecule antagonists of thyroid hormone receptor beta signaling (AID 588547; active = well fitted inhibition curve with a large enough effect in the signal ratio, with a control signal flat, not every such curve was filed as active; the % refers to the signal ratio;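 also: cells stimulated with 0.4 nM T3 agonist during compound exposure; % is scaled to controls: 0 for no effect and ±100 for the full control effect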); conditions: TR-UAS-bla HEK293, beta-lactamase ratio, antagonist mode, 18 h
Method in brief: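 TR-UAS-bla GripTite HEK293 cells in 2% charcoal/dextran FBS medium were preincubated 4 h at 37 C, given compound (0.59 nM to 92 uM) plus 0.4 nM T3 (final) for 18 h, then CCF4 for 2 h at RT; Hill fit gave IC50.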

[20] = Cell Viability - LYMP2-021 (AID 974);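 also: compound exposure lasts 24 hours at 37 °C; % is scaled to controls: 0 for no effect and ±100 for the full control effect; nearly all actives have a fitted effect of over 55% in size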
Method in brief: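 Concentration-response cytotoxicity in a human lymphoblastoid line: 24 hr treatment at 37 C in complete culture medium, tetraoctylammonium bromide as positive control, luminescent ATP quantitation as viability measure.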

Sequence of Retinoic acid receptor RXR-alpha (Homo sapiens) (P19793 whole entry, looked up): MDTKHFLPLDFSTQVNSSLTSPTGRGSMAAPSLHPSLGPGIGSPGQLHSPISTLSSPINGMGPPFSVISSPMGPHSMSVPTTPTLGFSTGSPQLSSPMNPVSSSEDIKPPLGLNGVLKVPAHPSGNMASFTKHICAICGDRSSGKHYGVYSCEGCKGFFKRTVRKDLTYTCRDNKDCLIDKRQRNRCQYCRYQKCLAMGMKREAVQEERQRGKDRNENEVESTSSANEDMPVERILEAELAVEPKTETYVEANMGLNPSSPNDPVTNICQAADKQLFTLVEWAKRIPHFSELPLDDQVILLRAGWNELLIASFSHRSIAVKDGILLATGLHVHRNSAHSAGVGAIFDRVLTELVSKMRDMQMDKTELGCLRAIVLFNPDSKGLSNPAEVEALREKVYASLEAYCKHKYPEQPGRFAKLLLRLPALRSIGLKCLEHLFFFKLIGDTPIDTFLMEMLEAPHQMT
Sequence of Bile acid receptor (Homo sapiens) (Q96RI1 whole entry, looked up): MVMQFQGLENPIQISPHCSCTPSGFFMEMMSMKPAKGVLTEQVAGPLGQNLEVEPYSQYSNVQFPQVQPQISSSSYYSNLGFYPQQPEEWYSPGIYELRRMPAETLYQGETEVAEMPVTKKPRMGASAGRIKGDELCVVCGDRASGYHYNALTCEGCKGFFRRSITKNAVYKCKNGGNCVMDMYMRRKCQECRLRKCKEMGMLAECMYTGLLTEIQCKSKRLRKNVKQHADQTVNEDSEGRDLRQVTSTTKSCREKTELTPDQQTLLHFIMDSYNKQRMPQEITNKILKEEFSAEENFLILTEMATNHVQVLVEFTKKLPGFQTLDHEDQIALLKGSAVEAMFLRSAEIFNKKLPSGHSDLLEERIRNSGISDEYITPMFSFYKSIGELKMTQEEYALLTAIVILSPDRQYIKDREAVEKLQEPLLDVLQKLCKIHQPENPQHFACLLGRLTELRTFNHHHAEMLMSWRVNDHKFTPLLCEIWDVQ
Sequence of Thyroid hormone receptor beta (Homo sapiens) (P10828 whole entry, looked up): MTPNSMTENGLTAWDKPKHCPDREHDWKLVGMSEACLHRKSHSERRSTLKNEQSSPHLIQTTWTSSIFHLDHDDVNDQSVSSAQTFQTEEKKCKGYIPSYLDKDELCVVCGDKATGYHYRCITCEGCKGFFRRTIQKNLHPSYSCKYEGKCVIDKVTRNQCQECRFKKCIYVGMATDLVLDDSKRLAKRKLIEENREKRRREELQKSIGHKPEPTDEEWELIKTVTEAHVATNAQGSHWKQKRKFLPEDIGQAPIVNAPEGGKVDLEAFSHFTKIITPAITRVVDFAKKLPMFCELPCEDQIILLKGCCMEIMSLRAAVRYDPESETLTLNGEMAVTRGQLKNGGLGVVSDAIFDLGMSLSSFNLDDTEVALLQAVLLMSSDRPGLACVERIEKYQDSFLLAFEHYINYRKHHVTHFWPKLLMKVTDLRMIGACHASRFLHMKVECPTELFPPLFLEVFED
Sequence of Peroxisome proliferator-activated receptor gamma (Homo sapiens) (P37231 whole entry, looked up): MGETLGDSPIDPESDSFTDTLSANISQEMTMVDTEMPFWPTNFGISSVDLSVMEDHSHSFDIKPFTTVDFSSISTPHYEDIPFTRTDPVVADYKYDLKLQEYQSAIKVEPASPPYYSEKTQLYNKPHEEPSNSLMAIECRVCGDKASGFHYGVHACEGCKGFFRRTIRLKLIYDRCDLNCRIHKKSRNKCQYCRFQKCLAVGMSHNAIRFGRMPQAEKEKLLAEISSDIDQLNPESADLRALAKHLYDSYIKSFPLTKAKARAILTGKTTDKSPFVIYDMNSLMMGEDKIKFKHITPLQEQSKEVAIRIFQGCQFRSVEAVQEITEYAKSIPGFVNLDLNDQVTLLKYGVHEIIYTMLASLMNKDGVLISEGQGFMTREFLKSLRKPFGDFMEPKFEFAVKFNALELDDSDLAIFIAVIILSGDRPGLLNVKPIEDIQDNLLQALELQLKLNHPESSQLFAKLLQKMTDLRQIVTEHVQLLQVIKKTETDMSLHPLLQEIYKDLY
Sequence of Vitamin D3 receptor (Homo sapiens) (P11473 whole entry, looked up): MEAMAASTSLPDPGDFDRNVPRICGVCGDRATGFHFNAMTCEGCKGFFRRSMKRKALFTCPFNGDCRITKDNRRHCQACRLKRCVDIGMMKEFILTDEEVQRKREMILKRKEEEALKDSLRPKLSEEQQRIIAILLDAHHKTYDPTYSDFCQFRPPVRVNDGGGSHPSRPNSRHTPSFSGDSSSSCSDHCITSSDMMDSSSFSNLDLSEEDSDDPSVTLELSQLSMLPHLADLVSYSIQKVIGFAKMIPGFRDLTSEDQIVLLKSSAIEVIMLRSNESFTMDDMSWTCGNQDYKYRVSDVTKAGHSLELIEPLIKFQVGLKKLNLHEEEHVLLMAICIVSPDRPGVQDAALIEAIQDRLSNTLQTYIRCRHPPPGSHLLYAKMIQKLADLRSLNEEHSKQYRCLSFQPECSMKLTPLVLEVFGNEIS

O=C=Nc1ccc(Cl)c(Cl)c1
active: Potency [1] 31.6 µM | Potency [4] 14.1 µM
inactive: Potency [2] | Potency [3]

CC(=O)Nc1cccc(C)c1
inactive: Potency [5] | activity change, negative = cytotoxicity [6] -12.7% | Potency [1] | Potency [7] | Potency [8] | Potency [9] | Potency [10] | Potency [11] | Potency [13]
-12.4%: max response [12]

CCCCCCCC/C=C\CCCCCCCC(=O)N(CCO)CCO
92.2%: max response [12]
inactive: Potency [5] | Potency [7] | Potency [8] | Potency [2] | Potency [14] | Potency [15] | Potency [10] | Potency [16] | activation [17] -2.93%

Cc1c(C(=O)O)c(O)cc2c1C(=O)c1c(O)c([C@H]3O[C@H](CO)[C@@H](O)[C@H](O)[C@H]3O)c(O)c(O)c1C2=O
28.9%: max response [12]
active: activity change, negative = cytotoxicity [6] -80.4%
inactive: Potency [7] | Potency [16] | activation [17] 0.0222%

O=C(Cl)c1ccc([N+](=O)[O-])cc1
inactive: Potency [5] | Potency [1] | Potency [7] | Potency [8] | Potency [15] | Potency [10] | Potency [11] | max response [4] 11.8%
8.99%: max response [12]

O=[N+]([O-])c1cc(N(CCO)CCO)ccc1NCCO
25% and 8.06%: max response [12]
inactive: Potency [15] | Potency [10] | max response [4] 0.262% and 0.951%

CCN(CC)c1ccc(N)cc1
inactive: Potency [3] | activation [17] 11.7%
active: Potency [18] 44 µM | Potency [1] 79.4 µM

Cc1cc2nc(N)sc2cc1C
inactive: Potency [8] | Potency [14] | Potency [9] | Potency [15] | Potency [10] | Potency [11] | Potency [16] | Potency [13] | Potency [3] | activity change % (negative = inhibition) [19] -0.19%

Cc1cc(-c2ccc(N=Nc3cc(S(=O)(=O)O)c4ccccc4c3N)c(C)c2)ccc1N=Nc1cc(S(=O)(=O)O)c2ccccc2c1N
-39.2%: max response [12]
inactive: Potency [7] | Potency [3] | max response [4] 0.921% | activity change % (negative = inhibition) [19] -25.1%

Nc1ccc2c(c1)C(=O)c1ccccc1C2=O
inactive: Potency [15] | Potency [10] | Potency [11] | max response [4] 7.8% and -4.23% | activation [17] 2.17% and 5.16%
-6.52%: max response [12]

c1ccc(Nc2cccc3ccccc23)cc1
inactive: Potency [1] | Potency [8] | Potency [20] | Potency [14] | Potency [9] | Potency [10] | max response [4] -23.3% | activity change % (negative = inhibition) [19] -18.5% and -42% | activation [17] -1.55% and -1.95%
27.2% and -10.4%: max response [12]

Cc1c2ccccc2c(C)c2c1ccc1ccccc12
inactive: Potency [1] | Potency [7] | Potency [2] | Potency [20] | Potency [15] | Potency [11] | Potency [16]
active: activity change, negative = cytotoxicity [6] -137%

Cc1ccc(S(N)(=O)=O)cc1
inactive: Potency [2] | Potency [20] | Potency [14] | Potency [9] | Potency [10] | Potency [16] | Potency [13] | Potency [3]
10.9% and 2.08%: max response [12]

O=[N+]([O-])c1cc(Cl)c(Cl)c(Cl)c1Cl
active: Potency [6] 7.94 µM
inactive: Potency [5] | max response [4] -21.8% | activity change % (negative = inhibition) [19] 1.99% | activation [17] 0.035%
8.11%: max response [12]

O=[N+]([O-])c1cccc(I)c1
inactive: Potency [7] | Potency [2] | Potency [14] | Potency [9] | Potency [15] | Potency [10] | max response [4] -4.26% | activity change % (negative = inhibition) [19] -8.55%
12.5%: max response [12]
